The source made the active and inactive calls.
How the values were obtained:
[1] = test system: Human papillomavirus type 1a protein E7 (residues 44-93); experiment: HPV1a E7 fragment binders on microarrays, primary screen, biochemical, small-molecule microarray, residues 44-93, 635 nm fluorescence (AID 1108); settings: small-molecule microarray binding, fluorescence 635 nm; higher = more signal;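 further: E7 fragment applied at 1 µg/mL in TBST for 1 h at 4 C; score combines spot fluorescence with its signal to noise ratio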
[2] = modulators of HCV replicon luciferase signal, primary screen, HCV replication inhibitor project, Huh7 cells, luciferase reporter (AID 1109); settings: 48 h, higher = more signal;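 further: huh7 hepatoma cells harbouring a luciferase neomycin HCV replicon reporter; luciferase luminescence as measure of HCV replicon replication; test concentration not given here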
[3] = biological target: Left-right determination factor 2 (Homo sapiens) (UniProt O00292); experiment: LEFTY2 binders on small-molecule microarrays, primary screen, biochemical, small-molecule microarray, 635 nm fluorescence scan (AID 1110); settings: LEFTY2 binding, higher = more signal
Sequence of Left-right determination factor 2 (Homo sapiens) (O00292 whole entry, looked up): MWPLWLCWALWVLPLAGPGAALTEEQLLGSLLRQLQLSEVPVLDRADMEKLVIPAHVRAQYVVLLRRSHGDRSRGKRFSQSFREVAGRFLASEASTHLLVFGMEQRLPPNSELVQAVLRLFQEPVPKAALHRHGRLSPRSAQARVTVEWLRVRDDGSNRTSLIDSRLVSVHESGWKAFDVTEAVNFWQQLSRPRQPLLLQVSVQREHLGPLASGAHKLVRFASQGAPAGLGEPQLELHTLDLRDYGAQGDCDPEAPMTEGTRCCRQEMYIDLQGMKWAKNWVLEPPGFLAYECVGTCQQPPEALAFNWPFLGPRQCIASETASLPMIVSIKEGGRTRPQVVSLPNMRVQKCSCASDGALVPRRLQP

[4] = biological target: Calmodulin-1 (Homo sapiens) (UniProt P0DP23); experiment: CALM1 binders on microarrays, EGTA buffer, profiling panel, biochemical, small-molecule microarray, Cy5-labelled CALM1 (AID 1111); settings: Cy5-CALM1 binding fluorescence, higher = more signal;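 further: labelled calmodulin applied in Tris saline Tween buffer holding calcium plus EGTA and DTT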
[5] = biological target: Calmodulin-1 (Homo sapiens) (UniProt P0DP23); experiment: calcium-bound CALM1 binders on microarrays, profiling panel, artefact control for SMM control-protein annotation, biochemical, small-molecule microarray, Cy5-labelled CALM1, plus calcium (AID 1112); settings: Cy5-CALM1 binding fluorescence, higher = more signal;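 further: score merges spot fluorescence with signal to noise from triplicate slides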
[6] = small-molecule microarray binders of probe aWnt5a, primary screen, biochemical, biotinylated probe, 635/667 nm fluorescence (AID 1113); settings: higher = more signal;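 further: score merges 667 nm fluorescence intensity with signal-to-noise per printed feature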
[7] = small-molecule microarray binders of probe aShh, primary screen, biochemical, biotinylated probe, 635/667 nm fluorescence (AID 1114); settings: higher = more signal;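 further: probe is biotin-labelled aShh protein from a stem cell growth factor screen; measures binding of labelled protein to compounds printed on the slide; score merges feature fluorescence at 667 nm with signal-to-noise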
[8] = small-molecule microarray binders of probe aNog, primary screen, biochemical, biotinylated probe, 635/667 nm fluorescence (AID 1115); settings: higher = more signal;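 further: probe is biotinylated aNog protein used at 0.15 µg/mL for 1 h at 4 C; z-score combines 667 nm fluorescence of each spot with its signal to noise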
[9] = biological target: Torsin-1A-interacting protein 1 (Homo sapiens) (UniProt Q5JTV8); experiment: LAP1 binders from COS7 cell lysate, primary screen, small-molecule microarray, 635/667 nm fluorescence (AID 1116); settings: COS7-hLAP1 lysate binding, 635 nm fluorescence, higher = more signal
Sequence of Torsin-1A-interacting protein 1 (Homo sapiens) (Q5JTV8 whole entry, looked up): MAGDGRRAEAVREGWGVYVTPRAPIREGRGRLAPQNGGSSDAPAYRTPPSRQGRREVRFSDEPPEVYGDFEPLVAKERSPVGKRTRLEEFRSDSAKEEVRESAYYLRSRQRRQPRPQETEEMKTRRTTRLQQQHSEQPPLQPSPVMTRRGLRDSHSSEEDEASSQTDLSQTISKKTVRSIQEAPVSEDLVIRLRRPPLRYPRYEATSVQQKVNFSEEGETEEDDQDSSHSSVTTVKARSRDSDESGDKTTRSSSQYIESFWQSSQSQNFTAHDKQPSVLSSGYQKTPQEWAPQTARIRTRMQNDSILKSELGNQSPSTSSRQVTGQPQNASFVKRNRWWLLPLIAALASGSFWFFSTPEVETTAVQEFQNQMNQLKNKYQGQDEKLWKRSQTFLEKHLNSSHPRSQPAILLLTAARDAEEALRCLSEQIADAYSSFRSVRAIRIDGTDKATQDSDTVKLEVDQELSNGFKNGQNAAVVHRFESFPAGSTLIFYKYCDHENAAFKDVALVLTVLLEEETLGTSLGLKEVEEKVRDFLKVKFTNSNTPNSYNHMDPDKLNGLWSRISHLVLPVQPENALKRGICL

[10] = biological target: Alpha-bungarotoxin (Bungarus multicinctus) (UniProt P60615); experiment: alpha-bungarotoxin binders on microarray, profiling panel, artefact control for SMM control protein annotation, biochemical, small-molecule microarray, Alexa647 label, 635/667 nm fluorescence (AID 1117); settings: alpha-BTX-A647 binding fluorescence, higher = more signal
Sequence of Alpha-bungarotoxin (Bungarus multicinctus) (P60615 whole entry, looked up): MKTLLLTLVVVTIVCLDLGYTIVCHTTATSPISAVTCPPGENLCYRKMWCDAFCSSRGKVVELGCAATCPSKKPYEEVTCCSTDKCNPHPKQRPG

Albumin (Bos taurus) = Albumin (Bos taurus) (UniProt P02769); experiment: bovine serum albumin binders on microarray, profiling panel, artefact control for SMM control protein annotation, biochemical, small-molecule microarray, Alexa647 label, 635/667 nm fluorescence (AID 1118); settings: BSA-A647 binding, fluorescence 635 nm, higher = more signal;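 further: score merges 667 nm emission intensity and signal-to-noise per printed compound spot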
Sequence of Albumin (Bos taurus) (P02769 whole entry, looked up): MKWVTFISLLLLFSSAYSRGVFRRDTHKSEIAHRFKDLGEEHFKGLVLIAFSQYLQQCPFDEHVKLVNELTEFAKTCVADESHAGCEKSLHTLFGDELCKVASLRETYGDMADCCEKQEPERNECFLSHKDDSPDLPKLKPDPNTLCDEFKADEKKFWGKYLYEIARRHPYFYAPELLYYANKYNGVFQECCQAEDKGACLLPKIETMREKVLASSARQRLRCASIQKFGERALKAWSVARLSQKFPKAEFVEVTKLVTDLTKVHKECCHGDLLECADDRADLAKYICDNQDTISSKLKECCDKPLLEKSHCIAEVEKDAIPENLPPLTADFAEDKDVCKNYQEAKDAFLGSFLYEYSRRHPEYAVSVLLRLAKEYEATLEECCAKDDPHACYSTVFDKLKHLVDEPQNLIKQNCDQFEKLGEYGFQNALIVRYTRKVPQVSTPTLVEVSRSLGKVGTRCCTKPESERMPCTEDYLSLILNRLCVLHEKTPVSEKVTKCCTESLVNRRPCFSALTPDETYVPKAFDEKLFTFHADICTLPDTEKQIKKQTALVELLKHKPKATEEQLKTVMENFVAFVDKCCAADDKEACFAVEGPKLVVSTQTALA

[11] = small-molecule microarray binders of probe aXIP, primary screen, biochemical, NeuroSMM set, 635/667 nm fluorescence (AID 1119); settings: higher = more signal, called active from +8 up or from −8 down;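 further: probe is the protein aXip251-270 applied at 1 µg/mL to compound-printed slides; binding of probe to printed compounds measured as 667 nm fluorescence plus signal to noise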
[12] = small-molecule binders of probe aNOTCH3, primary screen, biochemical, small-molecule microarray, 635/667 nm fluorescence (AID 1120); settings: higher = more signal;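 further: probe is a biotin-tagged antibody raised against NOTCH3 rather than NOTCH3 protein; score merges spot fluorescence near 667 nm with spot signal to noise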
[13] = small-molecule binders of probe aNOTCH2, primary screen, biochemical, small-molecule microarray, 635/667 nm fluorescence (AID 1121); settings: higher = more signal;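 further: score merges feature fluorescence read at 667 nm with its signal to noise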
[14] = biological target: Carbonic anhydrase 2 (Homo sapiens) (UniProt P00918); experiment: CAII small-molecule binders, profiling panel, biochemical, small-molecule microarray, Alexa647-labelled CAII (AID 1122); settings: CAII-A647 binding fluorescence, higher = more signal
[15] = COS7 lysate on small-molecule microarray, probe aHis, 635 nm (AID 1123); settings: COS7 cell lysate, fluorescence, higher = more signal;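 further: z-score combines 667nm fluorescence intensity with signal-to-noise per printed compound spot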
[16] = compound binding in COS7 lysate, probe aLAP1, primary screen, cell lysate, small-molecule microarray (AID 1124); settings: probe aLAP1, fluorescence, higher = more signal;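 further: lysate comes from COS7 cells expressing LAP1 and is applied at 0.3 µg/mL; score merges spot fluorescence near 667 nm with signal-to-noise over triplicate slides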
Sam68 (KHDRBS1) = experiment: Sam68 small-molecule binders, primary screen, biochemical, small-molecule microarray, 635 nm fluorescence (AID 1125); settings: small-molecule microarray binding, higher = more signal;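 further: score merges 667 nm channel intensity with signal to noise over triplicate slides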
[17] = test system: Chordin-like protein 2 (CHRDL2); experiment: CHRDL2 small-molecule binders, primary screen, biochemical, small-molecule microarray, 635 nm fluorescence (AID 1126); settings: small-molecule microarray binding, fluorescence 635 nm; higher = more signal;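 further: printed compound slides probed with Chrdl2 protein at 4 µg/mL for 1 h at 4 C; score merges 667 nm emission intensity with signal to noise over three replicate slides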
[18] = biological target: Concanavalin-A (Canavalia ensiformis) (UniProt P02866); experiment: ConA small-molecule binders, primary screen, artefact control for SMM control protein annotation, biochemical, small-molecule microarray, Alexa647 label, 635 nm (AID 1127); settings: ConA-A647 binding fluorescence, higher = more signal;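 further: z combines 667 nm emission intensity with signal-to-noise across three replicate slides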
Sequence of Concanavalin-A (Canavalia ensiformis) (P02866 whole entry, looked up): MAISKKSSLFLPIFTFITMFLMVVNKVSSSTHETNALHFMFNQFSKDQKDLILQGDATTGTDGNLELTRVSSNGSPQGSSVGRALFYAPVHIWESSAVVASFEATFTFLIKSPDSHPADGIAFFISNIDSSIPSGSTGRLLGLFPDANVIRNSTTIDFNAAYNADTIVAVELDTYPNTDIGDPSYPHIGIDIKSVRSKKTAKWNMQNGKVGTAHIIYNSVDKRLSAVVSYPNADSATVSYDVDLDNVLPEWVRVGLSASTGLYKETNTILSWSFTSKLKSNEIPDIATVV

SMILES	composite z-score [1]	z-score [2]	composite z-score [3]	composite z-score [4]	composite z-score [5]	composite z-score [6]	composite z-score [7]	composite z-score [8]	composite z-score [9]	composite z-score [10]	composite z-score (Albumin (Bos taurus))	composite Z-score [11]	composite z-score [12]	composite z-score [13]	composite z-score [14]	composite z-score [15]	composite z-score [16]	composite z-score (Sam68 (KHDRBS1))	composite z-score [17]	composite z-score [18]
CCCCCCCCCCC(O)C1C=CC2C(=O)N(C)C(=O)C2N1NC(=O)OC(C)(C)C (stereo not given)	1.17	-2.54	0.186	1.41	0.953	-0.0684	0.445	0.3	-0.122	0.294	0.682	0.245 (inactive)	-0.0077	-0.124	0.344	1.24	-0.45	0.717	-0.409	1.12
COC(=O)[C@H](Cc1ccccc1)N1CC(/C=C/C2CC2)=C[C@H]1[C@H](O)Cc1ccccc1	0.484	-4.03	0.396	0.405	-0.647	-0.0944	-0.0693	0.287	0.425	1.2	0.59	-0.0662 (inactive)	-0.095	-0.14	0.456	0.726	0.148	1.2	0.732	0.981
Cc1ccc(S[C@]2(C(=O)O)CC(=O)N(C3Cc4ccccc4C3)[C@@H]2c2ccc(CO)cc2)cc1	0.0922	-0.0907	-1.07	0.967	1.1	0.0077	-0.0322	0.649	0.0148	0.0125	0.0322	0.736 (inactive)	-0.102	-0.057	0.727	2.65	0.826	0.667	-1.8	-0.458
COCCCNC(=O)[C@]1(CCS(=O)(=O)c2ccccc2)N=C(c2ccc(OCCCO)cc2)O[C@@H]1c1ccccc1CN=[N+]=[N-]	0.826	-1.47	0.329	2.49	1.12	0.392	0.536	1.54	2.7	2.16	1.05	0.0933 (inactive)	0.271	0.228	0.735	2.79	0.295	1.3	-0.79	1.24
COc1ccc([Si](C)(C)[C@@H]2[C@@H](CCn3cc([C@H](O)c4ccccc4)nn3)O[C@]3(C(=O)N(Cc4ccc(N5CCC5=O)cc4)c4ccccc43)[C@H]2C)cc1	-0.222	-2.06	-0.309	-0.185	-0.0351	-0.217	-0.191	0.318	0.0139	-0.0352	0.0006	0.811 (inactive)	-0.505	-0.0849	-0.266	0.121	-0.426	-0.323	-0.0871	0.469
COC(=O)[C@@]1(Cc2ccc(F)cc2)[C@H]2c3cc(C(=O)N(C)C)n(Cc4cc(F)cc5c4OCOC5)c3C[C@H]2CN1C(=O)c1ccccc1	1.41	-1.81	0.011	1.68	0.0074	-0.001	0.0856	0.468	0.822	1.04	1.07	-0.199 (inactive)	0.24	0.105	0.376	2.97	0.271	1.33	-0.535	1.04
C=CC[C@]1(C(=O)O)COC(c2ccc(OCCCO)cc2)=N1	0.549	0.183	0.268	0.0295	0.47	-0.0203	-0.138	-0.419	-0.0942	0.291	0.157	0.0512 (inactive)	-0.0967	-0.222	0.969	1.14	0.308	0.343	0.422	-0.427
C=CCC(OC(C)=O)[C@@H]1[C@@H](N(Cc2ccc(-c3cccc(C(F)(F)F)c3)o2)C(=O)c2ccc(C)cc2)c2cc(OCCCO)ccc2N1C(=O)c1ccc2ccccc2c1 (stereo not given in full)	-0.191	-0.471	-0.0584	-0.287	-0.208	0.0433	-0.221	-0.347	-0.048	-0.0213	0.149	-0.0045 (inactive)	-0.0377	-0.14	0.151	0.387	-0.0397	-0.285	0.287	0.0961
C=C[C@@H](OC)[C@H](OC(=O)Nc1ccc(SC)cc1)c1ccc(O)c(F)c1	1.33	0.362	-0.374	-0.25	-0.479	-0.142	-0.0626	0.0553	0.345	1.22	0.622	-0.584 (inactive)	0.0337	-0.0891	0.699	2.18	0.683	1.07	0.0611	0.0462
CCOC(=O)C1=CC[C@@H](c2ccccc2C(F)(F)F)N(S(=O)(=O)c2ccc(C)cc2)[C@H]1c1ccc(C#N)cc1	0.325	0.65	0.327	1.63	0.697	-0.0152	-0.283	-0.301	0.408	0.969	0.733	-0.554 (inactive)	0.223	-0.0211	0.675	0.791	1.25	0.892	0.475	1.11
C=CCOC(=O)[C@H]1[C@@H]2C(=O)O[C@@H](c3ccccc3)[C@@H](c3ccccc3)N2[C@@H](c2ccc(OCCOC(=O)[C@H]3C[C@H]4C(=O)N[C@@H](CCCCNC(C)=O)C(=O)N4[C@H]3c3ccc(O)cc3)cc2)[C@]12C(=O)Nc1ccccc12	0.94	-0.103	0.594	1.03	0.328	-0.124	0.157	0.0322	1.67	1.89	-1.06	1.09 (inactive)	0.0076	-0.112	0.634	1.19	-0.549	1.3	0.998	1.16
